Bioassay records as filed in PubChem.
Tau fluor cs = counter-screen for tau fibril formation inhibitors; tau K18 P301L Alexa594 fluorescence, heparin fibrillization; Potency, µM (series often up to 57.7 µM), inactives show at the highest dose activity change, negative = decrease; 280,000 compounds, 0.93% hits; AID 1463; also: nearly all actives have a fitted effect of over 55% in size
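Human K18 P301L tau (15 uM unlabeled plus 0.24 uM Alexa 594-labeled, final) in 100 mM sodium acetate pH 7 was mixed with compound and 20 uM heparin and incubated 6 hr at 37 C.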
Tau FP inhib = blocks human tau fibril formation measured by polarization. P10636. K18 P301L tau heparin fibrillization, Alexa594 FP, 6 h. Potency, µM (titrated, usually from 57.7 µM), without a hit: top-dose activity, negative = inhibition, hits mostly inhibitors. 280,000 compounds, 0.39% hits. AID 1468; also: nearly all actives have a fitted effect of over 55% in size
Target sequence (P10636 561-689 P618L limits assumed): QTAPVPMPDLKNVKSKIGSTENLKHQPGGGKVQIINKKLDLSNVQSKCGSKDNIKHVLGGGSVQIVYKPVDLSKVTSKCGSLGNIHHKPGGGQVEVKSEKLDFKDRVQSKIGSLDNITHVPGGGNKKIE
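Human tau K18 […] P301L fragment, 15 uM unlabeled plus 0.24 uM Alexa 594-labeled tau (final), with compound and 20 uM heparin in 100 mM sodium acetate pH 7; 6 hr at 37 C, then Alexa 594 FP read.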
GoLoco inh red = inhibitors of human Gai1-RGS12 GoLoco interaction (red fluorophore). 230,000 compounds, 0.44% hits. Gai1:RGS12 GoLoco peptide FP, rhodamine, 10 min. Potency, µM (top dose mostly 61.6 µM), inactives show at the top dose activity, negative = inhibition, hits mostly inhibitors. P63096; active = well fitted inhibition curve with a large enough effect, not every such curve was filed as active; inactive = no such curve, though single readings can be large or run the other way; also: nearly all actives have a fitted effect of over 30% in size
Tau ThT inhib = tau fibrillization inhibition (ThT binding); P10636; recombinant tau K18 P301L, heparin-induced fibrillization, ThT fluorescence; Potency, µM (series often up to 57.4 µM), for inactives: at the top dose activity, negative = inhibition, hits mostly inhibitors; 270,000 compounds, 2.1% hits; also: nearly all actives have a fitted effect of over 55% in size
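ThT emission at 510 nm, taken 1 hr after adding 30 uM dye, quantifies aggregates formed when 20 uM heparin acts on human tau K18 P301L for 6 hr at 37 C.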
JMJD2E inh = JMJD2E (human) inhibition | B2RXH2 | JMJD2E catalytic domain, FDH-coupled NADH fluorescence (FDH is formaldehyde dehydrogenase) | Potency, µM (highest dose often 57.1 µM), without a hit: top-dose activity change, negative = inhibition, most hits filed as inhibitors | 230,000 compounds, 1.6% hits | AID 2147; active = well fitted inhibition curve with a large enough effect, not every such curve was filed as active; inconclusive = small, poorly fitted or top-dose-only effect, or another doubt; inactive = no such curve, though single readings can be large or run the other way;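 also: 0% = wells with enzyme and -100% = buffer wells without enzyme; nearly all actives have a fitted effect of over 50% in size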
Target sequence (B2RXH2 1-337 limits assumed): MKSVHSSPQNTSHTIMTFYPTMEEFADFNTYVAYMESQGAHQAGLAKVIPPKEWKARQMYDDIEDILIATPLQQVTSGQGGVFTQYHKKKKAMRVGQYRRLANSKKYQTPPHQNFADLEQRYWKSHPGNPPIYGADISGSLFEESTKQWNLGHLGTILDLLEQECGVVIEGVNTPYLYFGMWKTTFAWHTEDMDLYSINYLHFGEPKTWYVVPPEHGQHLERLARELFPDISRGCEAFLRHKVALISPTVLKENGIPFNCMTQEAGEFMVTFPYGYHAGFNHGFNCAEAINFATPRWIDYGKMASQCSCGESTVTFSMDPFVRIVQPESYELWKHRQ
* = called active by the depositor; ? = inconclusive; / = no result given; [ ] = remark or other dose. A selection: hits, their analogues and other compounds. The true share with any hit is near 3.4%. Unless noted, calls follow the shape of the dose curve; as a rule, active = well fitted curve in the direction sought with a large enough effect; inconclusive = small, poorly fitted or top-dose-only effect, or another doubt; inactive = no such curve, though single readings can be large; an effect the other way counts as inactive or inconclusive. Unless noted, % is scaled to controls: 0 for no effect and ±100 for the full control effect; potency is read from the fitted curve at half-maximal effect.

SMILES	Tau fluor cs	Tau FP inhib	GoLoco inh red	Tau ThT inhib	JMJD2E inh
COc1ccc(S(=O)(=O)n2nc(C)c(S(=O)(=O)N3CCC(C)CC3)c2C)cc1C	1%	-4%	/	0%	/
CCOc1ccc(-c2cc(CCCC(=O)NCCc3ccc(SC)cc3)no2)cc1	-4%	-7%	/	?	/
COc1cc(/C=N\NC(=O)c2ccc(C)nc2)ccc1OC(=O)c1ccc2c(c1)OCO2	-26%	25µM*	-27%	-4%	?
Cn1c(=O)cc2c3c(c(N4CCCCC4)ccc31)C(=O)c1ccccc1-2	13µM*[quencher]	?	16µM*	11µM*	-1%
Cc1ccc(S(=O)(=O)NCC(=O)N/N=C/c2ccccc2O)cc1	-21%	-12%	8%	-6%	25µM*
COc1cc(/C=N/n2c(-c3ccc4c(c3)NC(=O)CO4)csc2=Nc2cccc(C)c2)ccc1O	4%	12%	-2%	5%	5%
CCC(Sc1nc2cc3c(cc2c(=O)n1CCCC(=O)NCc1ccc2c(c1)OCO2)OCO3)C(=O)NCCCOC (centres undefined)	-2%	-11%	/	7%	/
CCCn1nc([N+](=O)[O-])c(C(C#N)c2nc3ccccc3o2)c(Cl)c1=O (centres undefined)	14µM*[quencher]	?	-3%	7.1µM*	5%
CN(C)c1ccc(N/C=C/C(=O)c2ccco2)cc1	?	?	-46%	2µM*	6%
O=C(Nc1ccc2[nH]c(=S)sc2c1)c1ccccc1	-12%	3%	-6%	-16%	-29%
CN1C2C=C3C(C#N)=C(N)C(C#N)(C#N)[C@@H](c4cccc(F)c4)[C@@H]3C1CC2 (some centres undefined)	-9%	?	-150%	20µM*	?
Cc1ccc(NC(=O)CSc2n[nH]c(-c3ccc(F)cc3)n2)cc1F	?	?	/	2%	/
CCOc1ccccc1CNc1ccc(O)cc1	?	8.9µM*	-46%	7.1µM*	-14%
COc1ccccc1-c1cnnc(N/N=C/c2ccc(-c3cccc(Br)c3)o2)n1	?	0%	0%	3.5µM*	2%
COc1cccc(OCc2nc3ccccc3n2Cc2ccccc2C)c1	-30%	0%	/	?	/
CN(C)CCCN(C(=O)c1cccs1)c1nc(-c2ccccc2)cs1	-21%	-11%	1%	-17%	-6%
CCOc1ccc2noc3c2c1C(=O)c1ccccc1-3	?	?	-15%	?	?
CN(C)/C=C1\C(=O)ON=C1c1ccccc1	3%	3%	4%	-2%	3%
COc1ccccc1NC(=O)c1sc2cccc(Cl)c2c1Cl	-3%	-1%	/	-6%	/
Cc1ccc(N2CCN(C(=O)c3cn(C)c4ccc(S(=O)(=O)N5CCCC5)cc4c3=O)CC2C)cc1 (centres undefined)	-6%	6%	/	-1%	/
CCCCOc1ccc(C(=O)NCCc2sc3nc(-c4ccc(OC)cc4)nn3c2C)cc1	-24%	-18%	/	?	/
COC(=O)c1ccc(Cn2c(C)cc(C)[n+]2C)o1	4%	2%	18µM*	-4%	-8%
CC(=O)c1cccc(NC(=O)C2CCN(S(=O)(=O)c3ccc4c(c3)oc(=O)n4C)CC2)c1	0%	-1%	/	11%	/
Cc1cccc(N2CCN(c3nc4ccc(C(=O)c5ccccc5)cc4n4cnnc34)CC2C)c1 (centres undefined)	?	-3%	/	0%	/
CC1=NN(c2cccc(C(=O)O)c2)C(=O)/C1=C\C=C\c1ccco1	?	?	-24%	14µM*	9%
SMILES	Tau fluor cs	Tau FP inhib	GoLoco inh red	Tau ThT inhib	JMJD2E inh
CC1CCN(S(=O)(=O)c2ccc3ccccc3c2)CC1	-24%	-6%	-12%	-17%	-4%
CC[C@H]1C(c2ccc(F)cc2)=NN(c2ccccc2)[C@@H]1CO	22µM*[quencher]	?	-62%[88.7 µM]	?	/
Cc1nc2c(C)cccc2cc1C(=O)N/N=C/c1ccc(C(=O)O)cc1	6%	10%	15%	-7%	-35%
COc1ccc2c(CNC3CCCCCC3)c(C(=O)O)n(Cc3ccc(C)cc3)c2c1	4%	12%	/	-3%	/
Nc1c(C(=O)N/N=C/c2cccnc2)oc2nc(-c3ccccc3)cc(-c3ccco3)c12	-15%	1%	12%	?	?
CCN(CC)c1ccc(NC(=O)/C=C\c2ccccc2Cl)cc1	8.9µM*[quencher]	23%	-35%	4µM*	-6%
C/C(=N\NC(=O)c1cccc(N/N=C(\C)c2cc(O)ccc2O)c1)c1cc(O)ccc1O	?	?	16%	28µM*	25µM*
CC(O)c1n(C)c(Cl)c[n+]1C (centres undefined)	-7%	-4%	13µM*	-3%	-3%
CCc1ccccc1NC(c1nnc(-c2cccc(F)c2)o1)c1ccc(F)cc1Cl (centres undefined)	-15%	-5%	/	-3%	/
O=C(O)c1cc(NC(=O)c2ccc(Cl)c([N+](=O)[O-])c2)cc(C(=O)O)c1	-1%	2%	-9%	-2%	?
CCc1cc(-c2[nH]ncc2-c2ccc3c(c2)OCO3)c(O)cc1O	14µM*[quencher]	?	14%	?	?
COc1cccc(CNC(=O)C2CCCN(S(=O)(=O)c3ccc4c(ccn4C)c3)C2)c1OC (centres undefined)	-5%	-5%	/	-3%	/
CC(=O)N1CCN(c2ccc(NCc3ccc(F)cc3)cc2)CC1	?	?	-4%	25µM*	?
O=C(N/N=C1/C(=O)c2cccc3cccc1c23)c1ccc(Cl)cc1	-19%	9%	0%	4.5µM*	0%
CC(C)(C)OC(=O)CNC(=O)c1[nH]cnc1C(=O)Nc1ccc(Cl)cc1	?	25µM*	7%	?	-1%
CN1c2cccc3cccc(c23)N(C)C1c1cccs1	?	2%	-23%	?	0%
Cc1cccc(NN=C2c3ccccc3-c3ccccc32)c1	?	11%	4%	?	-5%
COC1=C(Nc2ccc(OC)cc2)C(=O)c2ccccc2C1=O	?	?	-1%	11µM*	4µM*
Cc1cc(O)c2c(c1O)C(=O)C(O)=C(O)C2=O	?	18µM*	-71%	13µM*	?
Cc1ccc(C(=O)CNc2cccc([N+](=O)[O-])c2)cc1	-11%	-1%	2%	?	-16%
Cc1ccc(C2=Nc3ccccc3NC(c3ccncc3)=N2)cc1	-22%	-3%	/	-17%	/
C/C(=N\N1C(=O)c2ccccc2NC1c1ccco1)c1ccccc1O (centres undefined)	-11%	-5%	18%	-9%	22µM*
CCOc1ccc(NC2=C(Cl)C(=O)N(Cc3ccccc3)C2=O)cc1	-8%	1%	/	-8%	2%
CC(=O)Nc1ccc(-c2ccccc2)s1	3%	9%	18µM*	-4%	-2%
